This is a sample that favours compounds with a hit; in the whole collection about 6.5% have one here.
Fluor 339 460: intrinsic fluorescence of library compounds, ex339/em460 – biochemical, MLSMR library, data from DPM-DC assay, artefact control, profiling panel; fluorescence fold increase at 10 µM; hit rate 5.5% among 65,000; AID 709, 2007; compound autofluorescence, ex339/em460 nm, NADH buffer; stronger effect = higher value; 1 = no-compound wells, NADH background;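 active = at 10 µM, mean starting fluorescence two-fold or more over control wells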;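 note: signal is the first read of a kinetic run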
A340 absorber: compound light absorbance at 340 nm, profiling panel, artefact control, biochemical, MLSMR library, data from PS, PMK, MK assays; compound absorbance at 340 nm, fold over control; fold change at 10 µM; 65,000 tested, under 10 active;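 active = at 10 µM dose, initial 340 nm absorbance at least 2 fold that of control wells; inactive = change under 2 fold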;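 note: initial absorbance extrapolated from kinetic A340 decline of NADH oxidation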
MK inhibit: S. pneumoniae MK inhibitors, primary screen, biochemical, PK/LDH-coupled NADH absorbance. mevalonate kinase [Streptococcus pneumoniae D39]. purified MK, PK/LDH-coupled NADH absorbance 340 nm. inhibition, % at 10 µM. hit rate 0.48% among 65,000. AID 555, 2006;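 active = ranked among the strongest by inhibition in the single 10 µM screen, a fixed top-ranked set picked for dose follow-up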
PMK inhibit: S. pneumoniae PMK inhibitors, primary screen, biochemical, mevalonate pathway, pilot trial included; phosphomevalonate kinase (Streptococcus pneumoniae D39); purified PMK, PK/LDH-coupled NADH absorbance 340 nm; inhibition, % at 10 µM; hit rate 0.49% among 65,000; AID 539, 2006;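 active = top-ranked compounds by inhibition in the single 10 µM screen, taking a fixed number of the strongest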;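 note: 0% = full reaction with DMSO carrier and 100% = background rate without enzyme reaction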
Spn DPM-DC inh: S. pneumoniae DPM-DC inhibitors, primary screen, biochemical, PK/LDH-coupled NADH fluorescence; purified DPM-DC; calls only at 10 µM; hit rate 0.49% among 65,000; AID 556, 2006;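 active = the 320 compounds with the highest percent inhibition in the single-dose primary screen, excluding strongly autofluorescent ones, cut at about 32% in these data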;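 note: kinetic rate of NADH fluorescence loss reporting ADP formed by the decarboxylase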
NADH enzymes: inhibitors of PK/LDH coupling enzymes, profiling panel, artefact control, biochemical, MLSMR library; coupled PK/LDH NADH assays, four targets; hit rate 0.02% among 65,000; IC50, µM (highest dose often 10 µM), inactives show at the highest dose inhibition;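 active = single-dose screening hits from any of four coupled enzyme assays that gave an IC50 when retested across doses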;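 note: the DPM-DC format reads NADH fluorescence rather than 340 nm absorbance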
* hit, by the source's call.

Results for Cc1ccccc1C(=O)NCc1ccncc1 ?
Fluor 339 460: 1.08; A340 absorber: 1.01; MK inhibit: 11.0; PMK inhibit: 8.0; Spn DPM-DC inh: inactive; NADH enzymes: 8.0%

Results for CCC(c1nnnn1CCC(C)C)N1CCC(C(N)=O)CC1 (configuration not stated) ?
Fluor 339 460: 1.08; A340 absorber: 0.97; MK inhibit: 3.0; PMK inhibit: 12.0; Spn DPM-DC inh: inactive; NADH enzymes: 5.0%

What do the screens show for `Cc1ccc2cc(C)c(N3CCN(c4ccccn4)CC3)nc2c1`?
Fluor 339 460: 1.47; A340 absorber: 1.08; MK inhibit: 0.0; PMK inhibit: 0.0; Spn DPM-DC inh: inactive; NADH enzymes: 4.0%

How did COc1ccccc1CNC(=O)c1cnc2ccccn2c1=O do in these assays?
Fluor 339 460: 1.72; A340 absorber: 1.16; MK inhibit: 7.0; PMK inhibit: 1.0; Spn DPM-DC inh: inactive; NADH enzymes: 8.0%

How did Cn1c(C(=O)NCCCN2CCCC2=O)cc2c(=O)n3ccccc3nc21 do in these assays?
Fluor 339 460: 4.91*; A340 absorber: 1.08; MK inhibit: 9.0; PMK inhibit: 12.0; NADH enzymes: 11.0%

How did COc1ccc2nc(NC(=O)c3cccc(OCc4c(C)noc4C)c3)sc2c1 do in these assays?
Fluor 339 460: 4*; A340 absorber: 1.03; MK inhibit: 6.0; PMK inhibit: 6.0; NADH enzymes: 6.0%

What do the screens show for `O=C(Nn1cnnc1)c1cc2cc(Br)ccc2oc1=O`?
Fluor 339 460: 1.16; A340 absorber: 1.12; MK inhibit: 9.0; PMK inhibit: 9.0; Spn DPM-DC inh: inactive; NADH enzymes: 9.0%

How did N#Cc1nc(-c2ccc(F)cc2)oc1NCc1ccccc1 do in these assays?
Fluor 339 460: 2.23*; A340 absorber: 1.06; MK inhibit: 0.0; PMK inhibit: 1.0; NADH enzymes: 1.0%

What do the screens show for `CCN1CCCC1Cn1cnc2c([nH]c3cccc(Cl)c32)c1=O` (configuration not stated)?
Fluor 339 460: 2.16*; A340 absorber: 1.02; MK inhibit: 9.0; PMK inhibit: 4.0; Spn DPM-DC inh: inactive; NADH enzymes: 6.0%

Results for COC(=O)CN(Cc1ccccc1)S(=O)(=O)c1ccc(OC)c(OC)c1 ?
Fluor 339 460: 1.09; A340 absorber: 1.05; MK inhibit: 0.0; PMK inhibit: 9.0; Spn DPM-DC inh: inactive; NADH enzymes: 3.0%

What do the screens show for `COCCNC(=O)CSc1nc(-c2ccc(OC)c(OC)c2)cc(C(F)(F)F)n1`?
Fluor 339 460: 2.15*; A340 absorber: 1.04; MK inhibit: 10.0; PMK inhibit: 14.0; Spn DPM-DC inh: inactive; NADH enzymes: 7.0%

Results for CNC(=O)c1cc2c(=O)n3cccc(C)c3nc2n1C ?
Fluor 339 460: 5.01*; A340 absorber: 1.1; MK inhibit: 6.0; PMK inhibit: 10.0; NADH enzymes: 8.0%

Results for Cc1ccc(S(=O)(=O)N(CC(=O)NCc2ccco2)Cc2ccccc2F)cc1 ?
Fluor 339 460: 1.03; A340 absorber: 0.99; MK inhibit: 4.0; PMK inhibit: 8.0; Spn DPM-DC inh: inactive; NADH enzymes: 3.0%

How did N#Cc1nc(-c2ccc(OCc3ccccc3)cc2)oc1NCCN1CCOCC1 do in these assays?
Fluor 339 460: 3.88*; A340 absorber: 1.07; MK inhibit: 7.0; PMK inhibit: 0.0; NADH enzymes: 4.0%

What do the screens show for `Cc1cc2c(C)cc(=O)oc2c2c1NCCC2`?
Fluor 339 460: 3.61*; A340 absorber: 1.14; MK inhibit: 12.0; PMK inhibit: 1.0; NADH enzymes: 7.0%

How did Cc1ccc(S(=O)(=O)c2cc3c(=O)n4ccccc4nc3n(Cc3ccco3)c2=N)cc1 do in these assays?
Fluor 339 460: 3.63*; A340 absorber: 1.17; MK inhibit: 15.0; PMK inhibit: 5.0; NADH enzymes: 10.0%

Screening data deposited in PubChem by SRMLSC.
